# Experimental data reported in PubChem BioAssay AID1159580 (chemical genetic matrix, 2015).
# Where “and” joins values, the source holds several entries; their conditions need not be identical. Equal values may be shown once. Hit rate of the full screen: of about 5,500 compounds, about 2,000 (36%) were called active. Roughly 18% stayed inconclusive and do not appear here. The list shows a part of the results. Values without a mark were called inactive. No stated cut-off is given here; in the data, active means normalized growth mostly below about 0.91 (no sharp cut-off); inconclusive means no clear call, values can overlap the other calls; inactive means mostly above about 0.92.
# Experiment: chemical genetic growth profiling, strain panel (AID 1159580);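 further: tested at 20 µM; growth read once vehicle control cultures reached saturation at 30 °C; 1 = growth at the plate median or of vehicle wells; lower values mean less growth of the strain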
# Conditions: S. cerevisiae deletion strains, growth OD
structure (smiles),measurement,setting,value
COc1cc(O)c2c(c1)C(=O)c1cc(C)cc(O)c1C2=O,normalized growth,"locus YAL013W, strain DEP1, hits give low values",0.991
same,normalized growth,"locus YAL021C, strain ccr4, hits give low values",0.987
same,normalized growth,"locus YAL026C, strain drs2, hits give low values",0.997
same,normalized growth,"locus YAL030W, strain snc1, hits give low values",0.98
same,normalized growth,"locus YBL061C, strain skt5, hits give low values",0.994
same,normalized growth,"locus YBR009C, strain hhf1, hits give low values",1
same,normalized growth,"locus YBR021W, strain FUR4, hits give low values",1.04
same,normalized growth,"locus YBR023C, strain chs3, hits give low values",0.988
same,normalized growth,"locus YBR171W, strain sec66, hits give low values",0.995
same,normalized growth,"locus YBR229C, strain ROT2, hits give low values",1.01
same,normalized growth,"locus YBR231C, strain swc5, hits give low values",0.993
same,normalized growth,"locus YBR279W, strain paf1, hits give low values",0.998
same,normalized growth,"locus YCL011C, strain gbp2, hits give low values",1
same,normalized growth,"locus YCL016C, strain dcc1, hits give low values",0.98
same,normalized growth,"locus YCL029C, strain bik1, hits give low values",1
same,normalized growth,"locus YCL061C, strain MRC1, hits give low values",0.977
same,normalized growth,"locus YCL069W, strain vba3, hits give low values",0.995
same,normalized growth,"locus YCR088W, strain abp1, hits give low values",0.993
same,normalized growth,"locus YDL005C, strain med2, hits give low values",0.971
same,normalized growth,"locus YDL035C, strain GPR1, hits give low values",0.997
same,normalized growth,"locus YDL040C, strain nat1, hits give low values",0.99
same,normalized growth,"locus YDL074C, strain BRE1, hits give low values",0.974
same,normalized growth,"locus YDL101C, strain DUN1, hits give low values",1
same,normalized growth,"locus YDL134C, strain PPH21, hits give low values",1
same,normalized growth,"locus YDL185W, strain tfp1, hits give low values",1
same,normalized growth,"locus YDL192W, strain arf1, hits give low values",1.01
same,normalized growth,"locus YDR001C, strain nth1, hits give low values",0.998
same,normalized growth,"locus YDR069C, strain doa4, hits give low values",0.981
same,normalized growth,"locus YDR101C, strain arx1, hits give low values",0.986
same,normalized growth,"locus YDR137W, strain rgp1, hits give low values",0.76 (active)
same,normalized growth,"locus YDR150W, strain NUM1, hits give low values",1.02
same,normalized growth,"locus YDR159W, strain sac3, hits give low values",0.965
same,normalized growth,"locus YDR162C, strain NBP2, hits give low values",0.982
same,normalized growth,"locus YDR195W, strain ref2",1.01
same,normalized growth,"locus YDR297W, strain sur2, hits give low values",0.977
same,normalized growth,"locus YDR318W, strain mcm21, hits give low values",0.971
same,normalized growth,"locus YDR334W, strain swr1, hits give low values",1
same,normalized growth,"locus YDR335W, strain msn5, hits give low values",0.99
same,normalized growth,"locus YDR388W, hits give low values",1
same,normalized growth,"locus YDR392W, strain spt3, hits give low values",0.95
same,normalized growth,"locus YDR502C, strain sam2, hits give low values",0.989
same,normalized growth,"locus YEL003W, strain gim4, hits give low values",0.997
same,normalized growth,"locus YEL037C, strain rad23, hits give low values",1.01
same,normalized growth,"locus YEL061C, strain CIN8 (second series), hits give low values",0.995
same,normalized growth,"locus YER015W, strain faa2, hits give low values",0.999
same,normalized growth,"locus YER016W, strain bim1, hits give low values",0.976
same,normalized growth,"locus YER110C, hits give low values",1.01
same,normalized growth,"locus YER111C, strain swi4, hits give low values",0.987
same,normalized growth,"locus YER155C, strain BEM2 (second series), hits give low values",0.973
same,normalized growth,"locus YER155C, strain BEM2, hits give low values",1.01
same,normalized growth,"locus YER167W, strain BCK2, hits give low values",0.994
same,normalized growth,"locus YFR010W, strain ubp6, hits give low values",1.02
same,normalized growth,"locus YGL078C, strain dbp3, hits give low values",1.01
same,normalized growth,"locus YGL086W, strain mad1, hits give low values",1
same,normalized growth,"locus YGL167C, strain pmr1, hits give low values",0.977
same,normalized growth,"locus YGL173C, strain kem1, hits give low values",0.993
same,normalized growth,"locus YGL227W, strain vid30, hits give low values",1
same,normalized growth,"locus YGL240W, strain doc1, hits give low values",0.98
same,normalized growth,"locus YGL248W, strain PDE1, hits give low values",1.01
same,normalized growth,"locus YGL253W, strain hxk2, hits give low values",1.01
same,normalized growth,"locus YGR078C, strain PAC10, hits give low values",0.989
same,normalized growth,"locus YGR135W, strain pre9, hits give low values",0.992
same,normalized growth,"locus YGR229C, strain SMI1, hits give low values",0.968
same,normalized growth,"locus YGR252W, strain gcn5, hits give low values",1.06
same,normalized growth,"locus YHR013C, strain ard1, hits give low values",0.997
same,normalized growth,"locus YHR027C, strain rpn1, hits give low values",0.999
same,normalized growth,"locus YHR030C, strain SLT2, hits give low values",1.01 and 1
same,normalized growth,"locus YHR079C, strain IRE1 (second series), hits give low values",0.981
same,normalized growth,"locus YHR079C, strain IRE1, hits give low values",1.04
same,normalized growth,"locus YHR094C, strain hxt1, hits give low values",1
same,normalized growth,"locus YHR129C, strain ARP1, hits give low values",0.998
same,normalized growth,"locus YHR142W, strain chs7, hits give low values",1.04
same,normalized growth,"locus YHR200W, strain rpn10, hits give low values",1
same,normalized growth,"locus YIL066C, strain RNR3, hits give low values",1.01
same,normalized growth,"locus YIL073C, strain SPO22, hits give low values",0.991
same,normalized growth,"locus YIL125W, strain kgd1, hits give low values",0.994
same,normalized growth,"locus YIR030C, strain dcg1, hits give low values",0.993
same,normalized growth,"locus YJL092W, strain hpr5, hits give low values",0.997
same,normalized growth,"locus YJL095W, strain BCK1 (second series), hits give low values",0.972
same,normalized growth,"locus YJL095W, strain BCK1, hits give low values",0.883 and 0.965
same,normalized growth,"locus YJL115W, strain asf1, hits give low values",1
same,normalized growth,"locus YJL129C, strain trk1, hits give low values",0.981
same,normalized growth,"locus YJL134W, strain LCB3, hits give low values",1.01
same,normalized growth,"locus YJL154C, strain vps35, hits give low values",0.991
same,normalized growth,"locus YJL164C, strain tpk1, hits give low values",0.995
same,normalized growth,"locus YJL166W, strain qcr8, hits give low values",0.989
same,normalized growth,"locus YJL168C, strain set2, hits give low values",1
same,normalized growth,"locus YJL187C, strain SWE1 (second series), hits give low values",1
same,normalized growth,"locus YJL187C, strain SWE1, hits give low values",0.985
same,normalized growth,"locus YJR043C, strain POL32, hits give low values",1
same,normalized growth,"locus YJR066W, strain TOR1, hits give low values",0.987
